Laboratory results published in PubChem BioAssay (EPA / NIEHS).
Several values for one entry are separate records, joined by “and”; a condition that tells them apart may be missing. Identical values can stand only once. More than one record can exist for a structure, and the calls need not agree. Activity calls are given as the source filed them. Rule for the calls: active = hit-call score of the fitted dose curve at least 0.9, where 1 is the maximum; inactive = score below 0.9.

Legend:
[1] = read-out: Vascular cell adhesion molecule 1 (VCAM1), VCAM1 (gene 7412); assay: BSK_4H_VCAM1: BioMAP Diversity Plus: 4H Assay for Vascular cell adhesion molecule 1 (VCAM1) Biomarker Activity (AID 2283033); details: primary human endothelial cells (HUVEC); actives raise or lower the signal;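 for outcome: cell-surface VCAM-1 protein measured by ELISA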
Summary of the method: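 In this human endothelial (HUVEC) system, biomarker ELISA was run 24 h after compound addition, and total protein in parallel wells was assessed by SRB at 560 nm; DMSO served as negative control.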

[2] = read-out: Interferon-gamma inducible Protein 10 (IP10), CXCL10 (gene 3627); assay: BSK_BE3C_IP10: BioMAP Diversity Plus: BE3C Assay for Interferon-gamma inducible Protein 10 (IP10) Biomarker Activity (AID 2283034); details: primary human bronchial epithelial cells; actives raise or lower the signal
Summary of the method: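 BE3C cells (human bronchial epithelial, primary); 24 h exposure; ELISA for IP-10; DMSO-referenced bidirectional fit.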

[3] = read-out: Monokine induced gamma interferon (MIG), CXCL9 (gene 4283); assay: BSK_BE3C_MIG: BioMAP Diversity Plus: BE3C Assay for Monokine induced gamma interferon (MIG) Biomarker Activity (AID 2283035); details: primary human bronchial epithelial cells; actives raise or lower the signal;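 for outcome: MIG protein measured by ELISA in BE3C cultures after 24 h of dosing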
Summary of the method: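 hu bronchial epithelial 1° cells, 24 h cpd; MIG by ELISA; bidirectional fit, DMSO = baseline.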

[4] = read-out: Transforming growth factor beta 1 (TGFb1), TGFB1 (gene 7040); assay: BSK_BE3C_TGFb1: BioMAP Diversity Plus: BE3C Assay for Transforming growth factor beta 1 (TGFb1) Biomarker Activity (AID 2283036;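 for outcome: TGF-b1 protein level measured by ELISA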); details: primary human bronchial epithelial cells; actives raise or lower the signal
Summary of the method: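 TGF-b1 measured via ELISA, 24 h after chemical dosing of human bronchial epithelial cells (BE3C). Overt cytotoxicity assessed in parallel by SRB (0.1%, TCA-fixed, 560 nm); analysis bidirectional relative to DMSO.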

[5] = read-out: Plasminogen activator inhibitor-1 (PAI1), SERPINE1 (gene 5054); assay: BSK_BE3C_PAI1: BioMAP Diversity Plus: BE3C Assay for Plasminogen activator inhibitor-1 (PAI1) Biomarker Activity (AID 2283037); details: primary human bronchial epithelial cells; actives raise or lower the signal
Summary of the method: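 In this multiplexed primary-cell system, bronchial epithelial cells receive test chemical and are sampled at 24 h. PAI-1 is read by ELISA, with DMSO serving as negative control for bidirectional fitting.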

[6] = read-out: urokinase plasminogen activator (uPA), PLAU (gene 5328); assay: BSK_BE3C_uPA: BioMAP Diversity Plus: BE3C Assay for urokinase plasminogen activator (uPA) Biomarker Activity (AID 2283038); details: primary human bronchial epithelial cells; actives raise or lower the signal;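 for outcome: uPA protein level quantified by ELISA in cell cultures; uPA read one day after compound addition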
Summary of the method: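 Primary human bronchial epithelial cells, uPA measured by ELISA 24 h after dosing. Bidirectional change relative to DMSO; cytotoxicity checked in parallel cultures by sulforhodamine B total-protein staining.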

[7] = read-out: Urokinase-type plasminogen activator receptor (uPAR), PLAUR (gene 5329); assay: BSK_BE3C_uPAR: BioMAP Diversity Plus: BE3C Assay for Urokinase-type plasminogen activator receptor (uPAR) Biomarker Activity (AID 2283039); details: primary human bronchial epithelial cells; actives raise or lower the signal;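 for outcome: uPAR protein level measured by ELISA on the cells; cells exposed to compound for one day before measurement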
Summary of the method: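 Chemically treated human bronchial epithelial cells (lung primary) are assayed for uPAR by ELISA after 24 h, with data fitted in both directions using DMSO as negative control.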

[8] = read-out: Interleukin-6 (IL6), IL6 (gene 3569); assay: BSK_CASM3C_IL6: BioMAP Diversity Plus: CASM3C Assay for Interleukin-6 (IL6) Biomarker Activity for (AID 2283040); details: primary human coronary artery smooth muscle cells; actives raise or lower the signal
[9] = read-out: Tissue plasminogen activator (tPA), PLAT (gene 5327); assay: BSK_BE3C_tPA: BioMAP Diversity Plus: BE3C Assay for Tissue plasminogen activator (tPA) Biomarker Activity (AID 2283041); details: primary human bronchial epithelial cells; actives raise or lower the signal;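 for outcome: tPA level quantified by ELISA one day after compound addition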
Summary of the method: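 Using human lung primary bronchial epithelial cells, tPA was measured by ELISA 24 h after dosing; data fitted relative to DMSO.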

[10] = read-out: Interleukin-8 (IL8), CXCL8 (gene 3576); assay: BSK_CASM3C_IL8: BioMAP Diversity Plus: CASM3C Assay for Interleukin-8 (IL8) Biomarker Activity (AID 2283042); details: primary human coronary artery smooth muscle cells; actives raise or lower the signal;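 note: IL-8 protein level quantified by ELISA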

Row | SMILES | AC50 [1] | AC50 [2] | AC50 [3] | AC50 [4] | AC50 [5] | AC50 [6] | AC50 [7] | outcome [8] | AC50 [9] | outcome [10] | outcome [1] | outcome [2] | outcome [3] | outcome [4] | outcome [5] | outcome [6] | outcome [7] | outcome [9] | AC50 [8] | AC50 [10]
1 | NC(=O)N1C(=O)C(C(=O)c2cc(Cl)cs2)c2cc(F)c(Cl)cc21 (configuration not stated) | 24.5 µM (active) | 6.63 µM (active) | 9.59 µM (active) | 2.88 µM (active) | 3.15 µM (active) | 6.91 µM (active) | 6.27 µM (active) | inactive | 2.33 µM (active) | inactive |  |  |  |  |  |  |  |  |  | 
2 | Oc1cccc(O)c1 |  |  |  |  |  |  |  | inactive |  | inactive | inactive | inactive | inactive | inactive | inactive | inactive | inactive | inactive |  | 
3 | COCC(C)OCC(C)O (configuration not stated) |  |  |  |  |  |  |  | inactive |  | inactive | inactive | inactive | inactive | inactive | inactive | inactive | inactive | inactive |  | 
4 | CCCCCCCCCCCCCC[N+](C)(C)C | 2.83 µM (active) | 3.88 µM (active) | 8.17 µM (active) | 1.52 µM (active) | 2.63 µM (active) | 4.85 µM (active) | 4.06 µM (active) |  | 0.883 µM (active) |  |  |  |  |  |  |  |  |  | 9.39 µM (active) | 10.8 µM (active)
5 | CC(=O)CC(C)(C)O |  |  |  |  |  |  |  | inactive |  | inactive | inactive | inactive | inactive | inactive | inactive | inactive | inactive | inactive |  | 
6 | C[C@@H]1C[C@H]2[C@@H]3CCC4=CC(=O)C=C[C@]4(C)[C@@]3(F)[C@@H](O)C[C@]2(C)[C@@]1(O)C(=O)COP(=O)(O)O |  |  |  |  | 0.763 µM (active) |  |  |  | 478 nM (active) and 416 nM (active) |  | inactive | inactive | inactive | inactive | inactive | inactive | inactive | inactive | 158 nM (active) and 1.34 µM (active) and 690 nM (active) | 176 nM (active) and 1.04 µM (active) and 101 nM (active)
7 | N#C[C@@H]1CC(F)(F)CN1C(=O)CNC1CC2CCC(C1)N2c1ncccn1 (some centres not stated) |  |  |  |  |  |  |  | inactive |  | inactive | inactive | inactive | inactive | inactive | inactive | inactive | inactive | inactive |  | 
8 | CCCCCCCCOC(=O)CCCCCCCCC(=O)OCCCCCCCC |  |  |  |  |  |  |  | inactive |  | inactive | inactive | inactive | inactive | inactive | inactive | inactive | inactive | inactive |  | 
9 | CN(C)C=O |  |  |  |  |  |  |  | inactive |  | inactive | inactive | inactive | inactive | inactive | inactive | inactive | inactive | inactive |  | 
10 | O=C(O)c1ccccc1C(c1ccc(O)cc1)c1ccc(O)cc1 |  | 31.1 µM (active) |  |  | 33.4 µM (active) |  |  | inactive |  | inactive | inactive |  | inactive | inactive |  | inactive | inactive | inactive |  | 
11 | OCCC(F)(F)C(F)(F)C(F)(F)C(F)(F)C(F)(F)C(F)(F)C(F)(F)C(F)(F)F | 41.3 µM (active) and 22.7 µM (active) | 12.7 µM (active) and 17.9 µM (active) | 33.5 µM (active) and 28.7 µM (active) |  | 16.7 µM (active) and 24.8 µM (active) | 27.9 µM (active) and 27.7 µM (active) | 20.9 µM (active) and 22.9 µM (active) | inactive | 11.6 µM (active) and 14 µM (active) | inactive | inactive | inactive | inactive | inactive | inactive | inactive | inactive | inactive |  | 42.7 µM (active)
12 | C=C(C)C(=O)OCCC(F)(F)C(F)(F)C(F)(F)C(F)(F)C(F)(F)C(F)(F)F |  |  |  |  |  |  |  | inactive | 3.97 µM (active) | inactive | inactive | inactive | inactive | inactive | inactive | inactive | inactive | inactive | 20 µM (active) | 
13 | CN1CCC[C@H]1c1cccnc1 |  |  |  |  |  |  |  | inactive |  | inactive | inactive | inactive | inactive | inactive | inactive | inactive | inactive | inactive |  | 
14 | c1ccc2c(c1)ccc1ccccc12 |  |  |  |  |  |  |  | inactive |  | inactive | inactive | inactive | inactive | inactive | inactive | inactive | inactive | inactive |  | 
15 | CCCCCCCCCCCCN1CCCC1=O | 34.2 µM (active) | 30.6 µM (active) | 35.2 µM (active) | 20 µM (active) | 31.8 µM (active) | 35.1 µM (active) | 32.4 µM (active) | inactive | 15.4 µM (active) | inactive |  |  |  |  |  |  |  |  |  | 
